Compounds without any hit were thinned out: in the full panel of roughly 79,000, 15% have a hit. Calls of active or inactive are those of the source. Rule as the data show it: active = growth inhibition above about 70%; inactive = the rest.
Experiment: NCI Yeast Anticancer Drug Screen. Data for the mlh1 strain (AID 171);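 also: 0% = growth of vehicle-treated control cultures of the same strain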
Conditions: S. cerevisiae mlh1 strain growth inhibition, active compounds read high
Description: Growth inhibition of yeast strains with defined genetic alterations is measured as a screen for potential anti-cancer activity. Selected strains with alterations in DNA damage repair or cell cycle control were exposed to compounds and growth inhibition was measured relative to vehicle treated controls. The strain used in this assay is mlh1

Measured: growth inhibition

CC1=CN2C(c3ccccc3)=NON(c3ccc(C)cn3)C2C=C1 (stereo not given)
inactive: at 1.2 µM 0% | at 3.7 µM -2% | at 11.0 µM -3% | at 33.0 µM -1% | at 100.0 µM -4%

O=C1C(=C2CCCC2)CCC1CN1CCCCC1 (stereo not given)
active: at 33.0 µM 84% | at 100.0 µM 97%
inactive: at 1.2 µM 0% | at 3.7 µM 0% | at 11.0 µM 13%

Cc1c2c(nc3ccccc13)C(=O)c1cccnc1C2=O
inactive: at 1.2 µM 22% | at 3.7 µM 15% | at 11.0 µM 20% | at 33.0 µM 17%
active: at 100.0 µM 84%

O=C(Cc1ccccc1)NNc1nc(NNC(=O)c2ccncc2)nc(Nc2ccc([N+](=O)[O-])cc2)n1
inactive: at 1.2 µM -3% | at 3.7 µM 8% | at 11.0 µM 42% | at 33.0 µM 58% | at 100.0 µM 55%

NC(=S)N/N=C1\c2ccccc2CCC1CCC1(O)CCc2ccccc2C1=O (stereo not given)
inactive: at 1.2 µM 14% | at 3.7 µM 14% | at 11.0 µM 46%
active: at 33.0 µM 79% | at 100.0 µM 81%

COc1cc(C(=O)C=O)cc(OC)c1OC
active: at 100.0 µM 88%
inactive: at 1.2 µM 9% | at 3.7 µM -3% | at 11.0 µM -6% | at 33.0 µM -8%

Cc1ccc(Nc2n[nH]c(=S)s2)c(C)c1
active: at 100.0 µM 89%
inactive: at 1.2 µM -9% | at 3.7 µM 6% | at 11.0 µM 19% | at 33.0 µM 64%

CCN(CC)CCCNc1ccc([N+](=O)[O-])c2nc3ccc(OC)cc3c(NCCCN(CC)CC)c12
inactive: at 1.2 µM 0% | at 3.7 µM -2% | at 11.0 µM 0% | at 33.0 µM -2% | at 100.0 µM -1%

— PubChem BioAssay (NCI)
